# PubChem BioAssay (Tox21)
# Records with an inconclusive call do not appear. Where a call stands in place of a potency, no number is given. Activity calls are given as the source filed them. Unless noted, calls come from the whole dose curve; as a rule, active = well fitted curve in the direction sought with a large enough effect in the repeat runs; inconclusive = weak or mixed curves; inactive = no such curve, though single readings can be large; an effect the other way counts as inactive or inconclusive.
# Legend:
# [1] = qHTS assay for small molecules that induce genotoxicity in human embryonic kidney cells expressing luciferase-tagged ATAD5 (AID 651632); note: nearly all actives have a fitted effect of over 15% in size; note: potency is the fitted concentration of half-maximal effect
# Procedure, shortened: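 Concentration-response screen for ATAD5 upregulation in HEK293T luciferase reporter cells; 16 hr treatment at 37C, then luminescence after 30 min with Amplite at room temperature.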
# [2] = qHTS assay for small molecule agonists of the p53 signaling pathway - cell viability (AID 651633; calls by dose curve;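 note: p53RE-bla HCT reporter cells with a stable beta-lactamase p53 reporter; series mostly up to about 83 µM; nearly all actives have a fitted effect of over 30% in size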)
# Procedure, shortened: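 p53RE-bla cells were treated with compound for 16 hours at 37 C. Cytotoxicity was then measured as CellTiter-Glo luminescence after 30 min at room temperature.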
# [3] = qHTS assay for small molecules that induce genotoxicity in human embryonic kidney cells expressing luciferase-tagged ATAD5 - cell viability (AID 651634; calls by dose curve; note: nearly all actives have a fitted effect of over 25% in size; note: potency is the fitted concentration of half-maximal effect)
# Procedure, shortened: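 15.5 hr compound or vehicle exposure of HEK293T cells expressing luciferase-tagged ATAD5 at 37C; live-cell protease activity is read by fluorescence after 30 min of CellTiter-Fluor.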
# [4] = qHTS assay for small molecule disruptors of the mitochondrial membrane potential - cell viability (AID 720634; calls by dose curve;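 note: human HepG2 liver cancer cells; series mostly up to about 83 µM; nearly all actives have a fitted effect of over 20% in size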)
# Procedure, shortened: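 In this qHTS format, HepG2 cells plated overnight were pinned with compound, incubated 1 hr, and assayed for ATP luminescence with CellTiter-Glo after m-MPI dye addition.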
# [5] = qHTS assay to test for compound auto fluorescence at 590 nm (red) in HepG2 cells (AID 720674)
# Procedure, shortened: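 Seeding: 2,000 HepG2 cells/well, MEM/10% FBS, overnight 37 C. Dosing: compound vs DMSO. Incubation: 1 hr, 37 C, 5% CO2. Read: fluorescence 540 ex/590 em, Rose Bengal sodium as red reference.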
# [6] = qHTS assay to test for compound auto fluorescence at 535 nm (green) in HepG2 cells (AID 720675)
# [7] = qHTS assay to test for compound auto fluorescence at 460 nm (blue) in HEK293 cells (AID 720678)
# Procedure, shortened: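 Blue read-out at excitation 405 nm and emission 460 nm follows overnight compound exposure of HEK293 cells at 37C in 5% CO2. Activity is given as auto fluorescence equivalency to triamterene.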
# [8] = qHTS assay to test for compound auto fluorescence at 590 nm (red) in HEK293 cells (AID 720679)
# Procedure, shortened: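 Red channel, Ex/Em 540/590nm; signal expressed as equivalency to Rose Bengal sodium. HEK293, 2,000 cells/well, 10% dialyzed FBS; 23 nL compound pinned after 4-5 hr attachment; overnight 37C/5% CO2 before reading.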
# [9] = qHTS assay for small molecule disruptors of the mitochondrial membrane potential (AID 720635); note: potency is the fitted concentration of half-maximal effect
# Procedure, shortened: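 HepG2 cells exposed to compound 1 hr at 37C, then Mito-MPS dye 30 min. Ratio read of aggregate (540/590 nm) versus monomer (490/535 nm) fluorescence.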
Structure (SMILES),Potency [1],Potency [2],Potency [3],Potency [4],Potency [5],Potency [6],Potency [7],Potency [8],Potency [9]
c1ccc2c(c1)Sc1ccccc1N2CCN1CCCC1,inactive,inactive,inactive,inactive,inactive,inactive,inactive,inactive,–
C/C1=C2N=C(/C=C3N=C(/C(C)=C4\[N-]C(C(CC(N)=O)C4(C)CCC(=O)NCC(C)OP(=O)([O-])OC4C(CO)OC(n5cnc6cc(C)c(C)cc65)C4O)C4(C)N=C1C(CCC(N)=O)C4(C)CC(N)=O)C(CCC(N)=O)C\3(C)C)C(CCC(N)=O)C/2(C)CC(N)=O.[CH3-].[Co+3] (centres undefined),inactive,inactive,23.7 µM (active),inactive,inactive,inactive,inactive,inactive,–
CN[C@@H]1[C@H](O[C@H]2[C@H](O[C@H]3[C@H](O)[C@@H](O)[C@H](N=C(N)N)[C@@H](O)[C@@H]3N=C(N)N)O[C@@H](C)[C@]2(O)CO)O[C@@H](CO)[C@H](O)[C@H]1O,inactive,inactive,inactive,inactive,inactive,–,inactive,–,–
CCCCCCCCCCCCCCCC(=O)OCCC1CCN(CCCN2c3ccccc3Sc3ccc(S(=O)(=O)N(C)C)cc32)CC1,inactive,inactive,inactive,inactive,inactive,inactive,inactive,inactive,–
O=C(CCCCCCCCCCCCC1CCCC1)Nc1ccc(S(=O)(=O)c2ccc(NC(=O)CCCCCCCCCCCCC3CCCC3)cc2)cc1,inactive,inactive,inactive,–,inactive,inactive,inactive,–,inactive
CC(=O)O[C@H]1CC[C@@]2(C)C(=CC[C@@H]3[C@@H]2CC[C@]2(C)C(c4cccnc4)=CC[C@@H]32)C1,inactive,inactive,inactive,inactive,inactive,inactive,inactive,inactive,–
CCC(Oc1ccccc1)C(=O)N[C@@H]1C(=O)N2[C@@H]1SC(C)(C)[C@@H]2C(=O)O (some centres undefined),inactive,inactive,inactive,inactive,inactive,inactive,inactive,inactive,–
O=C1/C(=C\c2cccs2)CCC/C1=C\c1cccs1,5.96 µM (active),inactive,inactive,–,inactive,inactive,inactive,inactive,21.1 µM (active)
OC1OC[C@@H](O)[C@H](O)[C@@H]1O (some centres undefined),inactive,inactive,inactive,inactive,inactive,inactive,inactive,inactive,–
